From PubChem BioAssay AID1347426 (Functional Genomics Laboratory (NCATS/FGL), 2020) come the findings set out here.

Among all 31,000 sequences or so, about 1,400 (4.5%) were called active.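 The calls were made as follows: active = median seed-adjusted z-score above 1 or below -1; inactive = the rest.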 Shown is part of a subset that was picked to be rich in actives.

The nature of the assay: Novel Modifiers of Survival Motor Neuron (SMN) Protein: Gene Identification via Genome-wide siRNA Screen.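 Also: luminescence tracks full-length SMN protein made from the SMN2 reporter.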 The following applies: HEK293T SMN2-luciferase reporter, siRNA knockdown, 72 h; actives lie on both sides. The procedure, abridged:
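Steps: spot 1 pmol siRNA, add Lipofectamine RNAiMax in serum-free DMEM, seed HEK293T SMN2–luciferase reporter cells; incubate 72 h at 37 °C; add ONE-Glo; normalize luminescence to control siRNA, log10, MAD. Candidates: |MAD| > 1.0.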
For GCAUGGUCAUAGGCCUGAUTT against CYB561, the median seed-adjusted z-score was 0 (inactive).
Take AAAAGAACGAGGAAGUUAUTT against CACNG2: the median seed-adjusted z-score is 0.00759 (inactive).
The figure for GCACUAAUCUGCAAACUGUTT against SPTB is 0.153 (inactive).
As for AGCACGAGCUAGUCCCUGATT against POLR2E, the figure is -1.25 (active); as for ACACCAGCCUUGCACCUGATT against NCR1, -0.26 (inactive).
With GAUCCGUUGGUGCAUGAAATT against ABHD2, the median seed-adjusted z-score is -1.21 (active).
On to CGACUUGUUGUAUAAGUAUTT against DYNC1LI2, for which the median seed-adjusted z-score is -0.491 (inactive).
Consider GGUUGAAGAUGGUACUCCUTT against ADAMTS20, for which the median seed-adjusted z-score is 1.44 (active).
As for UUGAUAAGGUUAAACCACATT against CSTA, the figure is -0.351 (inactive); as for GGGAUAUUUUCUACGCUUUTT against DNAH5, -0.45 (inactive).
The figure for CAACAACUGCUACCAAGAUTT against SLC6A4 is 1.43 (active); for GCUUGUCUUUCAACCCGAUTT against PARP4 it is -0.226 (inactive); for ACUUCUACAUCAACGACAATT against ALDH4A1 it is 0.0362 (inactive).
As for CUAUGGACUUCAUCGCUUUTT against EEF1E1, the figure is -1.45 (active).
Take GGAGGUGUUUUGUUCGGAUTT against SV2C: the median seed-adjusted z-score is 0.183 (inactive).
Turning to GCCCAACAGUCAUUCAACATT against CHMP5, the median seed-adjusted z-score is 0 (inactive).
With CCAACGAUCUGGACCGUGUTT against MED16, the median seed-adjusted z-score is -0.6 (inactive).
As for CAAAAUGCAUUAGCUGAAATT against VIP, the median seed-adjusted z-score is 1.52 (active).
As for GGGUCUUACGAAUGCGGAATT against ZNF618, the median seed-adjusted z-score is 0.311 (inactive).
With CGACAAUUCUUCUAGACAATT against TTC3, the median seed-adjusted z-score was -1.17 (active).
As for GGACUCUACUGCUAAAGUATT against TBC1D8B, the figure is -0.985 (inactive); as for GAACCAAAUUGUACGAGAATT against IRX3, -0.285 (inactive); as for GGUAAACGAGAUCAACUUUTT against DVL3, -0.57 (inactive).
The figure for AGAUGUGAAGCUCAAAUUATT against ETV7 is -0.00772 (inactive); for CUAUCACCUGGACUGUAUATT against RNF11 it is -0.365 (inactive); for CACCUACGAUAGCUACUAUTT against NKTR it is -1.1 (active).
As for GGACCGUGUUCUUUACGUATT against NDUFAB1, the median seed-adjusted z-score is -0.282 (inactive).
As for GAGCUACAUUACUAAGUCATT against ZNF223, the figure is 0.367 (inactive); as for GCAUGUUAUCGAAGGGUUUTT against PHC2, 0.177 (inactive).
GCCCAGAAGUUUAGGGAAATT against TAP1: the median seed-adjusted z-score was -0.506 (inactive).
As for GGCAUCCGCUUGUACUACATT against DBH, the figure is 0.337 (inactive); as for GCAUGUUCCAGAUCUAUCATT against DRD5, -0.18 (inactive).
The figure for ACAUCGCCCUCAAACGGGATT against ACTL7A is 1.1 (active); for GUUCAAUACUUGAACACGATT against FFAR2 it is 0.146 (inactive).
As for UGACGUAGGCAUAAACGGATT against PCDH11Y, the figure is 0.186 (inactive); as for CACAACAUCUUGUAAGACUTT against GNG13, -0.516 (inactive); as for CGACCAUUGGAGAUGUUAATT against SCML2, -0.538 (inactive).
For the sequence AUAUCAACUUGACCCACCATT against B3GNT7, the median seed-adjusted z-score was -1.05 (active).
As for GGAAGUUCAUUACCAGAAUTT against PLCZ1, the figure is 0 (inactive); as for GGGUGGACGUGGAUACUUATT against NFE2L1, 0.689 (inactive).
For GGGCUGAUGUUAUCAACUUTT against CNTNAP2, the median seed-adjusted z-score is -0.196 (inactive).
As for CCAUGAUCCUGUGGAUAAATT against HNRNPA2B1, the figure is 1.33 (active); as for CAACCACCAUCUGACCUUUTT against MMP15, -0.0489 (inactive); as for GAGCGUGACUGGGUUCUAATT against DDX5, 0.891 (inactive).
As for GGAACAGGAUGAAUAUGCATT against HADHB, the figure is -0.188 (inactive).
For GCAAUUUGCUGUUGCCGAATT against RHBDD1, the median seed-adjusted z-score is 0.00277 (inactive).
The figure for CCGGAAUUUUUGACAAGAATT against PTGS2 is -0.21 (inactive); for CCUCGGCUCCAGCAAAUCATT against CACNB1 it is 0.225 (inactive); for GCUCGUAAGAGUGCAAGUATT against USPL1 it is -1.87 (active).
As for CCCAUUUCGGACUCCAAAATT against IRX3, the figure is -0.285 (inactive); as for GGGUAUCACCUCACGCUUATT against ABCA12, 0.0759 (inactive).
The figure for CCUACACCAUGAUCGGAAATT against KIF26B is -0.153 (inactive).
GGACAAAACUCCUCUCUAUTT against MED27: the median seed-adjusted z-score was -1.62 (active).
For the sequence GAAGGUGUUUCAUACGAAUTT against SIPA1L1, the median seed-adjusted z-score was 0.0925 (inactive).
As to GCUGCGAAAGGAUCUCAAATT against UBE3B, the median seed-adjusted z-score is 0.0972 (inactive).
Turning to GGAUUUCCAGGGAUAUUUATT against CDKN2B, the median seed-adjusted z-score is 0.0154 (inactive).
As to GUAUCGAAGUGGAGACAAUTT against NELL1, the median seed-adjusted z-score was -0.466 (inactive).
In the case of GCAAGACCUUUGACUACAATT against SSRP1, the median seed-adjusted z-score was -0.31 (inactive).
As for ACGAGUACAUCAACGAGUATT against ABCA2, the figure is -1.18 (active); as for GAUGAUCUGUGAGACCAAATT against BOC, -0.0192 (inactive); as for GCUCUAUGUCUACAUCAAUTT against DAXX, 0.349 (inactive).
As for CGAGAAAGAAUUCCACUUUTT against HOXC5, the figure is 0.507 (inactive).
Take GGAGAGUUAAGAUCAAUGUTT against KCNB2: the median seed-adjusted z-score was 1.22 (active).
Take GAGUCCUAUUACCAGCUCATT against SRM: the median seed-adjusted z-score was 0 (inactive).
The figure for CUCUGAUUAUCAUGAGAUATT against SRGAP2 is 0.0323 (inactive); for AAACACCGCUGUUCCGUAATT against MED8 it is -1.61 (active).
As to CGCCUUUCAUUUUUGCUGATT against TGM1, the median seed-adjusted z-score is -0.286 (inactive).
Regarding CCUUGUGCGUUACAGAAGATT against SCARA3, the median seed-adjusted z-score was -0.05 (inactive).
As for CAUACACUCUACUCCUGCUTT against CDH26, the figure is 0 (inactive).
